High-throughput results as filed in PubChem.
Most compounds without a hit are left out; they make up all but 2.4% or so of the library.
Platelet DG rel: modulates dense granule release in human platelets. inhibition, %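 (compounds screened at 7.5 µM in platelet-rich plasma)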. hit rate 0.22% among 300,000. human platelet-rich plasma, SFLLRN dense granule ATP release, luminescence;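 active means mean replicate score, as percent of positive control, at or above 50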
SENP7 block: inhibitors of human SENP7 protease. AID 434973. Q9BQF6. inhibition, % at 5 µM. hit rate 1.5% among 330,000. recombinant SENP7, Z-RLRGG-aminoluciferin luminescence, 40 min;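 active means inhibition above about 50% at the single test dose, limit read from the data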
Target sequence (Q9BQF6 706-1050 limits assumed): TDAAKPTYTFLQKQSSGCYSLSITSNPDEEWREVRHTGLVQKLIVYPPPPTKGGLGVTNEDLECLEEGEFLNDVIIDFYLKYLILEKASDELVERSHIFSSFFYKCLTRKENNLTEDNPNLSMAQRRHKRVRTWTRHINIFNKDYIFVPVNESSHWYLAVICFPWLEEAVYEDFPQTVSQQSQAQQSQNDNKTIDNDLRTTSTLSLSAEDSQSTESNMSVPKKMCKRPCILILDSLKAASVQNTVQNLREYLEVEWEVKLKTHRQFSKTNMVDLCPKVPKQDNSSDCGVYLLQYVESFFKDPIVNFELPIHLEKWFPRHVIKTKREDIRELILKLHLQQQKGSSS
SENP8 block-1: blocks human SENP8 cleavage of Nedd8 substrate. Q96LD8. recombinant SENP8, Nedd8 substrate fluorescence. inhibition, % at 20 µM. hit rate 0.64% among 360,000. AID 602440; in the data active means inhibition mostly above about 40%, no sharp cut-off; inactive means mostly below about 27%
SENP8 block-2: blocks the human protease SENP8; hit rate 1.2% among 330,000; inhibition, % at 10 µM; purified SENP8, Z-RLRGG-aminoluciferin cleavage, luminescence; AID 2540; in the data active means inhibition above about 50%
SENP6 block: SENP6 protease inhibition; Q9GZR1; Recombinant SENP6 catalytic domain, aminoluciferin luminescence; inhibition, % at 10 µM; hit rate 1.8% among 330,000;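 active means inhibition above about 50% at the single tested dose, limit read from the data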
SENP8 conf: confirmation of human SENP8 protease inhibitors. shares compounds with SENP7 block. Recombinant SENP8, Z-RLRGG-aminoluciferin luminescence, 60 min. inhibition, % at 12.5 µM. hit rate 40% among 6,200. AID 488912;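 active means mean inhibition across replicates above about 50%, limit read from the data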
SENP6 confirm: confirmation of human SENP6 protease inhibitors; hit rate 58% among 6,200; shares compounds with SENP7 block; recombinant SENP6, Z-RLRGG-aminoluciferin luminescence; inhibition, % at 12.5 µM
SENP7 conf: human SENP7 inhibition, confirmed; shares compounds with SENP7 block; recombinant SENP7, Z-RLRGG-aminoluciferin luminescence, 40 min; inhibition, % at 12.5 µM; hit rate 69% among 6,200
Casp3 select: selectivity test for SENP inhibitors: human caspase-3 inhibition; hit rate 60% among 6,200; AID 488918; inhibition, % at 12.5 µM; shares compounds with SENP7 block; purified caspase-3, Z-DEVD-aminoluciferin luminescence, 60 min;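 active means mean inhibition above about 50%, limit read from the data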
Target sequence (P42574 28-227 limits assumed): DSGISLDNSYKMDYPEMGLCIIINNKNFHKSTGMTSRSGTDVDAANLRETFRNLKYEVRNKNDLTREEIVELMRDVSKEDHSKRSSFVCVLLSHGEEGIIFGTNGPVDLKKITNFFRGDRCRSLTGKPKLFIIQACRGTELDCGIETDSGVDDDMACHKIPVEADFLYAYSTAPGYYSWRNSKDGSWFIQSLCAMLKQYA
Luc interf: luminescence interference (SENP counter-screen); hit rate 39% among 6,200; Pre-incubated SENP8/Z-RLRGG-aminoluciferin, luciferase luminescence interference; shares compounds with SENP7 block; inhibition, % at 12.5 µM;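 active means mean inhibition above about 50% when retested at one dose, limit read from the data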
Each line names hits and unclear results; the compound was inactive in the other large screens (follow-up assays come after a bar, where shown).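 How the source made its calls, unless noted: active means mean inhibition above about 50% in the one-dose retest (limit read from the data); inactive means the rest.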

CCN(CC(=O)Nc1c(F)cccc1F)C(=O)c1ccc(N2CCCC2=O)cc1	none
Cc1cccc(C)c1Nc1nc2ccccc2o1	none
COc1cc(NCc2ccccc2O)c2ncccc2c1	none
C(=N\Nc1nc2ccccc2s1)/c1ccccn1	SENP7 block 100, SENP8 block-2 97, SENP6 block 97 (no result: SENP8 block-1) | SENP8 conf 100 | SENP6 confirm 101 | SENP7 conf 104 | Casp3 select 99 | Luc interf inactive
CCCc1ccc(-c2ccc(-c3noc(-c4ccncc4)n3)cc2)nc1	none
COc1cccc(/C=N/Nc2cc(Cl)nc(C)n2)c1O	none
Cc1ccc(C)c(NC(=O)C2CCCC2)c1	none
CC(=O)N1N=C(c2ccc(C)cc2)OC1c1ccc(C(C)C)cc1 (stereo not given)	SENP7 block 66, SENP6 block 66 | SENP8 conf inactive | SENP6 confirm inactive | SENP7 conf inactive | Casp3 select inactive | Luc interf inactive
CCn1ccc(C(=O)Nc2ccccc2Cl)n1	SENP7 block 50.5, SENP6 block 52.9 | SENP8 conf inactive | SENP6 confirm inactive | SENP7 conf 75.6 | Casp3 select 72.1 | Luc interf 56.4
O=S1(=O)CC(N2CC=CC2)CN1Cc1ccc(F)cc1 (stereo not given)	none (no result: Platelet DG rel, SENP7 block, SENP8 block-2, SENP6 block)
O=[N+]([O-])c1ccc(Cl)c(S(=O)(=O)Nc2cccc(-c3ccc(N4CCCC4)nn3)c2)c1	SENP8 block-2 86, SENP6 block 92 | SENP8 conf inactive | SENP6 confirm 91 | SENP7 conf 98 | Casp3 select 86 | Luc interf inactive
COc1ccc(-c2c(NC(=O)c3ccco3)oc3ccccc3c2=O)cc1OC	none
C=C(C)CNC(=S)N/N=C/c1ccc([N+](=O)[O-])cc1	none
COc1ccc(OC)c(NC(=O)COC(=O)C2CCCCC2)c1	none (no result: Platelet DG rel)
COc1cccc(/C=N/Nc2ccc([N+](=O)[O-])cc2)c1O	SENP7 block 78.0, SENP8 block-2 61.5, SENP6 block 70.2 | SENP8 conf inactive | SENP6 confirm 66.6 | SENP7 conf 97.8 | Casp3 select 50.0 | Luc interf inactive
O=S(=O)(Nc1ccc(-c2nc3cccnc3s2)cc1)c1cccs1	SENP6 block 65 | SENP8 conf inactive | SENP6 confirm inactive | SENP7 conf inactive | Casp3 select inactive | Luc interf inactive
N/C(=N\OC(=O)Nc1ccccc1)c1ncc(C(F)(F)F)cc1Cl	SENP6 block 50 | SENP8 conf 52 | SENP6 confirm inactive | SENP7 conf 77 | Casp3 select 69 | Luc interf 57
Cc1ccccc1Oc1nc(-c2ccccn2)nc2ccccc12	none
O=C(O)c1ccccc1OCc1nc2ccccc2s1	SENP7 block 91.6, SENP8 block-2 89.5, SENP6 block 92.4 | SENP8 conf 91.1 | SENP6 confirm 92.6 | SENP7 conf 100.0 | Casp3 select 84.7 | Luc interf 79.4
COc1ccccc1OCCCOc1ccc(/C=C2\SC(=O)NC2=O)cc1OC	SENP6 block 60.8 | SENP8 conf inactive | SENP6 confirm inactive | SENP7 conf inactive | Casp3 select inactive | Luc interf inactive
COc1cc(SC)ccc1C(=O)Nc1ccc(C)cc1C	SENP7 block 70.2, SENP8 block-2 61.4, SENP6 block 75.2 | SENP8 conf inactive | SENP6 confirm inactive | SENP7 conf inactive | Casp3 select inactive | Luc interf inactive
C=CCn1c(SCc2nc(N)nc(N3CCCCC3)n2)nnc1-c1ccco1	SENP7 block 61 | SENP8 conf inactive | SENP6 confirm inactive | SENP7 conf inactive | Casp3 select inactive | Luc interf inactive
CCOC(=O)/C(=N\Nc1ncnc2ccccc12)c1ccc(OC)cc1	SENP7 block 65.2, SENP8 block-2 74.2, SENP6 block 77.5 | SENP8 conf inactive | SENP6 confirm 70.2 | SENP7 conf 90.1 | Casp3 select inactive | Luc interf inactive
COc1ccc(NC(=O)/C(C#N)=C/c2ccc(Br)o2)cc1	SENP7 block 66 | SENP8 conf inactive | SENP6 confirm inactive | SENP7 conf inactive | Casp3 select inactive | Luc interf inactive
Cc1ccc(C)c(NC(=O)CSc2nnc(C3CCCCC3)o2)c1	none
Cc1occc1C(=O)Nc1ccc2c(c1)CCC2	SENP7 block 93, SENP8 block-2 86, SENP6 block 91 | SENP8 conf 92 | SENP6 confirm 92 | SENP7 conf 99 | Casp3 select 94 | Luc interf 92
CCCCOc1ccc(S(=O)(=O)NC(=O)C2(C)CCN2C(=O)c2cccc(F)c2)cc1 (stereo not given)	none (no result: Platelet DG rel, SENP7 block, SENP8 block-2, SENP6 block)
O=[N+]([O-])c1ccc(-c2ccc(C=Nc3cccc4ccccc34)o2)cc1	SENP7 block 52, SENP6 block 83 | SENP8 conf inactive | SENP6 confirm inactive | SENP7 conf inactive | Casp3 select inactive | Luc interf inactive
Cc1cc(C(=O)NCC(=O)OC(C)C(=O)N2CCOCC2)ccc1[N+](=O)[O-] (stereo not given)	none (no result: Platelet DG rel)
O=C(Nc1ccc2c(c1)CCC2)c1cccc(F)c1	SENP7 block 92.0, SENP8 block-2 76.5, SENP6 block 87.5 | SENP8 conf 91.0 | SENP6 confirm 91.2 | SENP7 conf 99.6 | Casp3 select 87.9 | Luc interf 89.8
Brc1ccc(-c2nnc(-c3ccc4c(c3)OCO4)o2)o1	SENP7 block 61.2 | SENP8 conf inactive | SENP6 confirm inactive | SENP7 conf inactive | Casp3 select inactive | Luc interf inactive
Cc1ccsc1/C=N/NC(=O)c1cccs1	none
Fc1ccc(NC(=S)Nc2cccc3ccccc23)cc1	SENP6 block 65.3 | SENP8 conf inactive | SENP6 confirm inactive | SENP7 conf inactive | Casp3 select inactive | Luc interf inactive
CN(C)c1cc(N/N=C/c2ccccc2C(F)(F)F)nc(N(C)C)n1	SENP6 block 55 | SENP8 conf inactive | SENP6 confirm inactive | SENP7 conf inactive | Casp3 select inactive | Luc interf inactive
Cc1ccc(C(=O)O/N=C2\CCCc3ccccc32)cc1	SENP7 block 97, SENP8 block-2 90, SENP6 block 97 | SENP8 conf 72 | SENP6 confirm 98 | SENP7 conf 103 | Casp3 select 85 | Luc interf inactive
